Compound activity (PubChem)
NR2F2 inh – blocks human COUP-TFII nuclear receptor | 370,000 tested, 0.7% active | HEK293T NGFI-A luciferase reporter, luminescence | inhibition, % at 8.6 µM;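 active means inhibition above a per-plate cutoff, mean inhibition of test wells between control levels plus 3 SD, cut at about 38% in these data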;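 further: cells cotransfected with COUP-TFII expression vector driving the NGFI-A reporter; 0% = median of COUP-TF2 test wells and 100% = reporter-only cells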
Target sequence (P24468 whole entry, looked up): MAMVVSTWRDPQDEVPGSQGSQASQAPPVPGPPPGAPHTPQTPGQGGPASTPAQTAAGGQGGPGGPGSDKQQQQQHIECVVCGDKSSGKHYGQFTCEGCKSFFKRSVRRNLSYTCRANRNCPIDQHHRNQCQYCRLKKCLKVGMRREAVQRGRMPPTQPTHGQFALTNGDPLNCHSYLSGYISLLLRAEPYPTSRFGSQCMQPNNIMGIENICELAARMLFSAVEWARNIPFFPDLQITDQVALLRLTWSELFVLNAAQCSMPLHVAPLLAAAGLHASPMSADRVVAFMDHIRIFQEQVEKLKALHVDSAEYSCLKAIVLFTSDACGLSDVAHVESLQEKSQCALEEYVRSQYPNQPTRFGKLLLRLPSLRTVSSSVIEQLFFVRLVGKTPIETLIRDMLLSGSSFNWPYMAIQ
Gli-Sufu antag – blocks Gli-Sufu signaling in a luciferase reporter; 340,000 tested, 0.74% active; Sufu-KO-LIGHT fibroblasts, Gli luciferase reporter luminescence; inhibition, % at 5 µM; AID 588413;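 active means inhibition above about 55%, limit read from the data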;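 further: 0% = DMSO-treated cells and 100% = wells with medium but no cells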
Cardio protect – myocardial damage modulation in H9c2 cells. H9c2 cardiomyocytes, H2O2 injury protection, ATPLite, 2 h. protection from H2O2 cell death, % at 20 µM. 360,000 tested, 0.63% active;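 active means compounds giving at least 50% protection of heart cells from peroxide-induced death in the single-dose screen, raw or plate-pattern-corrected value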;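 further: 0% = DMSO wells with peroxide and 100% = DMSO wells without peroxide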
H9c2 TAG inh – triacylglycerol accumulation inhibition; inhibition, % at 12.5 µM; H9c2 cells, Nile Red lipid (TAG) fluorescence; cells loaded with 200 µM oleic acid; 230,000 tested, 0.66% active;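 active means pattern-corrected inhibition of lipid staining of at least 50% with the nuclear-stain viability signal not falling by more than 50%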;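 further: 0% = DMSO wells and 100% = triacsin C control wells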
Jurkat NFkB inh – inhibitors of the PMA/ionomycin-induced NF-kB reporter in Jurkat cells | PMA/ionomycin-induced NF-kB luciferase reporter, luminescence | inhibition, % at 4 µM | 330,000 tested, 0.53% active | AID 435003; in the data active means inhibition above about 50%
697 NFkB inh – inhibitors of the PMA/ionomycin-induced NF-kB reporter in 697 B cells; 697 B-cell NF-kB luciferase reporter, 16 h; 330,000 tested, 0.33% active; inhibition, % at 4 µM; in the data active means inhibition above about 35%
Jurkat NFkB conf – inhibitors of the PMA/ionomycin-induced NF-kB reporter in Jurkat cells, retest; shares compounds with Jurkat NFkB inh; Jurkat NF-kB luciferase, 16 h; AID 435020; 2,700 tested, 27% active; inhibition, % at 4 µM;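 active means inhibition reaching about 45% at 4 µM in either replicate, limit read from the data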;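 further: plate controls were PMA/ionomycin stimulated DMSO wells for no effect and unstimulated DMSO wells for full effect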
Numbers without * were called inactive. The list is not random: actives were taken first. Their share in the collection is about 2.6%.

`COc1ccc(NC(=O)CN(C)C(=O)c2c(-c3ccccc3Cl)noc2C)cc1` gave NR2F2 inh -8.5, Gli-Sufu antag -8.6, Cardio protect 3.7, H9c2 TAG inh -2.0, Jurkat NFkB inh 0.7 and 697 NFkB inh 12.5.
Screening CCOc1cc(N2CCOCC2)c(OCC)cc1NC(=O)c1ccc(OC)cc1 returned NR2F2 inh -9.4, Gli-Sufu antag 5.9, Cardio protect 10.6, H9c2 TAG inh 3.6, Jurkat NFkB inh -6.5 and 697 NFkB inh 8.7.
Screening COc1ccc(N/N=C/c2c(C(=O)O)ccc3ccccc23)cc1 returned NR2F2 inh -10.4, Gli-Sufu antag 23.2, Cardio protect 29.8, H9c2 TAG inh 49.1, Jurkat NFkB inh 54.2*, 697 NFkB inh -8.5 and Jurkat NFkB conf 41.7.
`COc1ccc(-n2nnnc2-c2cccc(OC)c2)cc1` gave NR2F2 inh -5.4, Gli-Sufu antag 10.7, Cardio protect -0.7, H9c2 TAG inh 48.2, Jurkat NFkB inh 50.0, 697 NFkB inh -4.8 and Jurkat NFkB conf 42.2.
Screening COC(=O)[C@]12C=CCN1[C@@H](c1ccc(OC)c(OC)c1)c1c(c3ccccc3n1S(=O)(=O)c1ccc(C)cc1)C2 returned NR2F2 inh 12.5.
`Cc1ccc(C(=O)C2CCN(C(=S)NCC3CCCO3)CC2)cc1` (stereo not drawn) gave NR2F2 inh 23.9, Gli-Sufu antag 14.8, Cardio protect -2.3, H9c2 TAG inh -11.1, Jurkat NFkB inh 0.6 and 697 NFkB inh -12.0.
`COc1ccc(OC)c(NC(=O)Cn2cc(C(=O)c3ccco3)c3ccccc32)c1` gave NR2F2 inh 15.4, Gli-Sufu antag -2.1, Cardio protect 6.4, Jurkat NFkB inh -0.8 and 697 NFkB inh -18.9.
For CC(=O)c1cc(C(=O)Nc2ccc3ccccc3c2)c(C)o1 the results were NR2F2 inh 4.6, Gli-Sufu antag 38.7, Cardio protect -11.9, Jurkat NFkB inh 1.3 and 697 NFkB inh -2.0.
`COc1cccc(CO[C@H]2C=C[C@@H](c3ccccc3)O[C@@H]2CO)c1` gave NR2F2 inh -7.2.
Screening O=C(c1ccc(C#Cc2ccccc2)cc1)N1CCC(O)CC1 returned NR2F2 inh -18.0.
Screening Cc1cc(N(C)C)ccc1N=Nc1ccc2ncccc2c1 returned NR2F2 inh -43.4, Gli-Sufu antag -91.8, Cardio protect -15.0, Jurkat NFkB inh -164.6, 697 NFkB inh -182.8 and Jurkat NFkB conf -104.6.
For COC(=O)[C@]12CCCCC=C1N(Cc1ccc(OC)cc1)C(=O)[C@@H]2CC(=O)N1CCCC1 the results were NR2F2 inh 4.2.
Screening CC(C)C[C@@H]1COc2cc(Br)ccc2S(=O)(=O)N1Cc1cn(CCC2OCCCO2)nn1 returned NR2F2 inh -7.0.
O=C(NNC(=O)C12CC3CC(CC(C3)C1)C2)c1ccccn1 was read as NR2F2 inh -0.4, Gli-Sufu antag 2.1, Cardio protect 48.6, H9c2 TAG inh 28.1, Jurkat NFkB inh 72.1*, 697 NFkB inh 23.3 and Jurkat NFkB conf 23.4.
`CCC(C)NC(=O)CN(c1cc(Cl)ccc1OC)S(C)(=O)=O` (stereo not drawn) gave NR2F2 inh 14.4, Gli-Sufu antag -6.3, Cardio protect 4.7, Jurkat NFkB inh 14.0 and 697 NFkB inh 8.8.
NC(=O)c1ccc(N2CCN(c3ccccc3O)CC2)c([N+](=O)[O-])c1 was read as NR2F2 inh 16.0, Gli-Sufu antag 25.8, Cardio protect -10.8, H9c2 TAG inh 15.0, Jurkat NFkB inh 0.8 and 697 NFkB inh -23.0.
Clc1ccc(-n2nnc(-c3cccnc3Cl)n2)cn1 was read as NR2F2 inh -38.3, Gli-Sufu antag -67.9, Cardio protect -4.6, H9c2 TAG inh -8.2, Jurkat NFkB inh -40.8 and 697 NFkB inh -26.6.
Screening CCN(CC)CCCCNc1ncc2cc(-c3cc(OC)cc(OC)c3)c(NC(=O)NC(C)(C)C)nc2n1 returned NR2F2 inh 16.0, Gli-Sufu antag 28.1, Cardio protect -39.1, H9c2 TAG inh 45.6, Jurkat NFkB inh 75.0*, 697 NFkB inh 8.5 and Jurkat NFkB conf -3.8.
`Cc1cc(=O)oc2cc(OCC(=O)N/N=C/c3ccccc3O)ccc12` gave NR2F2 inh -12.4, Gli-Sufu antag 26.6, Cardio protect 13.4, Jurkat NFkB inh 2.0 and 697 NFkB inh 11.7.
Screening C/C(=N\Nc1nc(-c2ccccn2)nc2ccccc12)c1ccc(F)cc1 returned Gli-Sufu antag 8.8, Cardio protect 7.3, H9c2 TAG inh 1.6, Jurkat NFkB inh 19.5 and 697 NFkB inh -9.3.
